Source: PubChem BioAssay (National Center for Advancing Translational Sciences (NCATS))
This is a sample that favours compounds with a hit; in the whole collection about 3.2% have one here.
Tau fluor counter: counter-screen for tau fibril formation inhibitors | 0.93% of 280,000 active | Potency, µM (highest dose often 57.7 µM), without a hit: at the top dose activity change, negative = decrease | tau K18 P301L Alexa594 fluorescence, heparin fibrillization; also: potency is read from the fitted curve at half-maximal effect; % is scaled to controls: 0 for no effect and ±100 for the full control effect; nearly all actives have a fitted effect of over 55% in size
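Human tau K18 P301L (15 uM unlabeled, 0.24 uM Alexa 594-labeled) in 100 mM sodium acetate pH 7 with 20 uM heparin, 6 hr at 37 C. ThT 30 uM added, 1 hr ambient; Alexa 594 FP and total fluorescence read at 555/632 nm.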
LMNA splice mod: changes lamin A minigene splicing in HeLa cells; Potency, µM (series often up to 46.1 µM), inactives show top-dose ratio change, negative = inhibition, actives largely listed as inhibitors; HeLa LMNA splicing GFP/RFP minigene ratio, 48 h; AID 1487; 0.01% of 200,000 active; active = well fitted inhibition curve with a large enough effect in the signal ratio, with a control signal flat, not every such curve was filed as active; inconclusive = small, poorly fitted or top-dose-only effect, or effect the other way, or a change in a side signal; the % refers to the signal ratio; also: potency is read from the fitted curve at half-maximal effect; % is scaled to controls: 0 for no effect and ±100 for the full control effect
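Read-out is the ratio of GFP to DsRed2 object intensity, acquired by 488 nm laser-scanning cytometry on HeLa lamin A-EGFP minigene reporter cells. Compound incubation 48 hrs at 37 °C in Opti-MEM with 2% FBS; DMSO 0.5% final.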
Tau fibril ThT: blocks human tau fibril formation measured by thioflavin T; P10636; 2.1% of 270,000 active; Potency, µM (highest dose often 57.4 µM), without a hit: top-dose activity, negative = inhibition, hits mostly inhibitors; recombinant tau K18 P301L, heparin-induced fibrillization, ThT fluorescence; also: potency is read from the fitted curve at half-maximal effect; % is scaled to controls: 0 for no effect and ±100 for the full control effect; nearly all actives have a fitted effect of over 55% in size
Target sequence (P10636 561-689 P618L limits assumed): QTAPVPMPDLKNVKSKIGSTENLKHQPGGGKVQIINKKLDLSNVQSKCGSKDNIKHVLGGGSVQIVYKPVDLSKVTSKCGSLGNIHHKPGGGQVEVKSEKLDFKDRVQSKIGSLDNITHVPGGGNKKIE
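Fibril formation assay: tau K18 P301L at 15 uM with trace Alexa 594 label, heparin inducer 20 uM, pH 7 sodium acetate buffer, 37 C for 6 hr; endpoint ThT signal.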
JMJD2E inh: JMJD2E (human) inhibition; B2RXH2; JMJD2E catalytic domain, FDH-coupled NADH fluorescence (FDH is formaldehyde dehydrogenase); Potency, µM (series often up to 57.1 µM), for inactives: at the highest dose activity change, negative = inhibition, most hits filed as inhibitors; 1.6% of 230,000 active; active = well fitted inhibition curve with a large enough effect, not every such curve was filed as active; inconclusive = small, poorly fitted or top-dose-only effect, or another doubt; inactive = no such curve, though single readings can be large or run the other way;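 also: potency is read from the fitted curve at half-maximal effect; 0% = wells with enzyme and -100% = buffer wells without enzyme; nearly all actives have a fitted effect of over 50% in size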
Target sequence (B2RXH2 1-337 limits assumed): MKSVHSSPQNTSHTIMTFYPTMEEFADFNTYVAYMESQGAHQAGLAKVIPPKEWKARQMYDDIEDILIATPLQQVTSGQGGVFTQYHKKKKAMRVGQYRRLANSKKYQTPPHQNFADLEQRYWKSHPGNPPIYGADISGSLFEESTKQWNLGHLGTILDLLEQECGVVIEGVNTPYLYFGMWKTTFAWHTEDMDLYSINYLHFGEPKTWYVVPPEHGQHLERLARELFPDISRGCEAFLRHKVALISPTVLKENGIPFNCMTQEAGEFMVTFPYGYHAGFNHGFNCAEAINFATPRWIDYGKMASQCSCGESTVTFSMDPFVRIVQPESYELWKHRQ
CBFb-RUNX1 inh: inhibitors of human CBF-beta and RUNX1 interaction; 230,000 tested, under 10 active; Q01196+Q13951; AlphaScreen CBFb-His/RUNX1-biotin binding, biochemical; AID 1477; Potency, µM (series often up to 59.8 µM), for inactives: at the highest dose activity, negative = inhibition, most hits filed as inhibitors; also: % of control where 0% means no effect
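AlphaScreen proximity signal reports loss of binding between His-tagged CBF-beta and biotin-labelled RUNX1, each at 30 nM. Proteins are pre-associated for 20 minutes, compounds added for 15 minutes, then beads for 90 minutes, all at ambient temperature.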
Tau FP inhib: tau fibrillization inhibition (FP). P10636. K18 P301L tau heparin fibrillization, Alexa594 FP, 6 h. Potency, µM (series often up to 57.7 µM), for inactives: at the top dose activity, negative = inhibition, hits mostly inhibitors. 0.39% of 280,000 active; also: potency is read from the fitted curve at half-maximal effect; % is scaled to controls: 0 for no effect and ±100 for the full control effect; nearly all actives have a fitted effect of over 55% in size
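Read-out: fluorescence polarization of Alexa 594-labeled tau (0.24 uM), 555 nm excitation, 632 nm emission. Mixtures held 15 uM unlabeled K18 P301L, compound and 20 uM heparin, pH 7 acetate buffer, incubated 6 hr at 37 C.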
Active calls of the source: *; u = inconclusive; x = no result given; [ ] = dose if it differs, or a comment. Unless noted, calls follow the shape of the dose curve; as a rule, active = well fitted curve in the direction sought with a large enough effect; inconclusive = small, poorly fitted or top-dose-only effect, or another doubt; inactive = no such curve, though single readings can be large; an effect the other way counts as inactive or inconclusive.

SMILES | Tau fluor counter | LMNA splice mod | Tau fibril ThT | JMJD2E inh | CBFb-RUNX1 inh | Tau FP inhib
CCOc1ccc(N2CSC3=C(C#N)C(c4ccco4)CC(=O)N3C2)cc1 (stereo unspecified) | u | 15% | 14µM* | u | u | u
Cn1cccc1/C=C1\SC(=S)N(Nc2ccccc2)C1=O | u | x | 3.5µM* | -2% | -10% | 4%
COc1ccc2nc(N3C(=O)/C(=C/c4ccc(Cl)cc4)NC3=S)sc2c1 | -11% | -12% | 1.1µM* | 2% | 6% | 0%
COc1cc(Cl)c(C)cc1NC(=O)CSc1nc2c(c(=O)[nH]1)CCC2 | -12% | x | -1% | x | x | 2%
CCOc1ccccc1/C=N/NC(=O)Cc1csc(Nc2cccc(C(F)(F)F)c2)n1 | 20µM*[quencher] | -6% | -17% | -17% | -8% | 11%
Cn1cccc1/C=C1\SC(=Nc2ccc(O)cc2)NC1=O | u | x | 4.5µM* | 1% | -11% | 1%
CCOc1ccc(S(=O)(=O)NCc2nc3cccnc3n2Cc2ccccc2OC)cc1 | -19% | 8%[46 µM] | -9% | x | x | 6%
COc1ccc(C(=O)CCC(=O)Nc2ccc(C)c(Cl)c2)cc1 | -29% | 8%[46 µM] | -18% | x | x | u
O=C(N=Nc1c(O)[nH]c2ccc(Br)cc12)c1ccccc1-n1cccc1 | 14µM*[quencher] | u | u | -7% | u | u
Cc1ccc(-c2nc(N)sc2-c2ccc(C)cc2)cc1 | 14µM*[quencher] | u | u | u | -6% | -14%
CCOC1=C/C(=C/c2c(N)n3nc(-c4ccccc4)sc3nc2=O)C=CC1=O | u | -7%[46 µM] | 8.9µM* | u | -11% | -5%
O=C1CCCC(C(C(=O)OCc2ccccc2)C(=O)OCc2ccccc2)C1 (stereo unspecified) | -1% | x | 2% | -5% | -3% | 3%
C#CCSc1nc2sc3c(c2c(=O)n1-c1cccc(OC)c1)CCN(C(C)=O)C3 | -8% | x | 25µM* | x | x | u
Cc1ccc(Nc2nnc(SCC(=O)Nc3cccc(S(=O)(=O)N4CCCCC4)c3)s2)cc1 | 7.9µM*[quencher] | u | -1% | 5% | -7% | -13%
O=C(Nc1ccc2[nH]c(=S)sc2c1)c1ccccc1 | -12% | -17% | -16% | -29% | -1% | 3%
CN(C)/C=C1\C(=O)Nc2ccccc21 | -5% | -10% | -8% | -3% | -5% | -4%
COC(=O)Cn1c(=NC(=O)c2ccc3c(c2)OCCO3)sc2ccccc21 | -23% | 6%[46 µM] | 4% | x | x | u
C/C(=N/NC(=O)c1ccncc1)C1=C(O)CC(C)(C)CC1=O | -4% | -2%[46 µM] | -1% | 14µM* | -8% | -13%
O=C(O)[C@H]1O[C@@H](Oc2ccc3ccc(=O)oc3c2)[C@H](O)[C@@H](O)[C@@H]1O | x | x | x | x | 16% | x
CCOC(=O)c1nn(-c2ccc(C)c(C)c2)cc1O | -20% | -6% | -16% | -8% | -2% | 1%
N#CC1=C(N)C2=C(N3CCCCC3)CCCC2C1(C#N)C#N (stereo unspecified) | u | -4% | 32µM* | u | u | u
CCC(C(=O)Nc1cc(OC)cc(OC)c1)n1nc(-c2ccc(C)c(C)c2)ccc1=O (stereo unspecified) | u | u | 3% | x | x | -3%
CN(C)C1C(=O)C(C(N)=O)=C(O)[C@@]2(O)C(=O)C3=C(O)c4c(O)ccc(Cl)c4C(O)[C@H]3C[C@@H]12 (stereo partly specified) | -9% | x | -6% | u | 3% | -3%
COc1ccccc1O | x | -7% | x | x | 23%[21.7 µM] | x
CC(C)(C)c1cc(C(c2cccnc2)N2CCN(CCO)CC2)cc(C(C)(C)C)c1O (stereo unspecified) | -22% | u | 20µM* | -2% | -10% | u
SMILES | Tau fluor counter | LMNA splice mod | Tau fibril ThT | JMJD2E inh | CBFb-RUNX1 inh | Tau FP inhib
Cc1ccc(N=Cc2nc(/C=C/c3cccc([N+](=O)[O-])c3)oc2O)cc1 | -16% | -5% | 1.4µM* | -7% | 3% | 12%
Cc1ccc(CCNC(=O)c2c[nH]c3ccc(S(=O)(=O)Nc4ccc(C)cc4C)cc3c2=O)cc1 | u | u | 6% | x | x | 4.5µM*
O=C1NCCCC1C(=O)N/N=C/c1ccc([N+](=O)[O-])cc1 (stereo unspecified) | 8% | x | x | 4% | 19% | 1%
CCC1=Nc2cc(C(=O)NCCc3ccc(OC)c(OC)c3)ccc2Sc2ccccc21 | u | x | u | x | x | -6%
CCN(CC)c1cc(C)c2ccccc2n1 | -2% | 3% | -1% | -29% | 18% | -10%
O=C(O)c1ccc(NS(=O)(=O)c2ccc3c(c2)C(=O)c2ccccc2C3=O)cc1 | -25% | -2%[46 µM] | u | 3% | -1% | 6%
O=C(Nc1cccc(-c2csc(Nc3ccc(Cl)cc3)n2)c1)c1ccccc1 | 14µM*[quencher] | x | 14µM* | -1% | -10% | -12%
CCOc1ccc(-c2[nH]ncc2Oc2ccccc2OCC)c(O)c1 | 14µM*[quencher] | u | u | -22% | 1% | -15%
O=C(O)c1cc(O)c2c(c1)C(=O)c1cc(O)cc(O)c1C2=O | u | -5% | 7.1µM* | -19% | u | -6%
O=C(Cn1cc(SCc2cccc(Cl)c2)c2ccccc21)N1CCCCCC1 | -15% | x | -12% | x | x | 3%
CC1(c2ccccc2)CC(C)(C)N2C(=O)C3(C(C#N)=C(N)Oc4cc(O)ccc43)c3cccc1c32 (stereo unspecified) | u | 20% | -19% | -2% | -13% | 25µM*
Cc1ccc(CSc2cn(CCNC(=O)c3cccs3)c3ccccc23)cc1 | 8.9µM*[quencher] | x | u | x | x | -6%
CC(C)NCC(O)Cn1c2c(c3ccccc31)CCc1c-2cnn1-c1ccccc1 (stereo unspecified) | u | u | 16µM* | u | -13% | 10%
CCc1ccc(OCC(=O)NCc2nc(-c3cccc(C)c3)no2)c(Br)c1 | -23% | x | -5% | x | x | -6%
Oc1ccc(/C=C/c2ccc3ccccc3n2)cc1 | u | 13µM* | u | u | 29% | 7%
C=C(C)COc1ccc(-c2[nH]ncc2-c2ccc(Br)cc2)c(O)c1 | 10µM*[quencher] | u | u | 20% | -8% | 28µM*
Cc1noc(C)c1-c1ccc2ncnc(NCc3cccc(Cl)c3)c2c1 | x | x | x | x | 7% | x
